Laboratory results as given in PubChem BioAssay AID1159580 (chemical genetic matrix, 2015).
The whole screen tested about 5,500 compounds, of which about 2,000 (36%) were called active. Inconclusive results (about 18%) are left out. No stated cut-off is given here; in the data, active means normalized growth mostly below about 0.91 (no sharp cut-off); inconclusive means no clear call, values can overlap the other calls; inactive means mostly above about 0.92. Some of the results follow.

Assay: chemical genetic growth profiling, strain panel (AID 1159580);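 further: tested at 20 µM; growth read once vehicle control cultures reached saturation at 30 °C; 1 = growth at the plate median or of vehicle wells; lower values mean less growth of the strain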
Conditions: S. cerevisiae deletion strains, growth OD

Measured: normalized growth

Cc1ccc(-c2nn[nH]n2)cc1Cl
inactive: locus YAL013W, strain DEP1, active compounds read low 0.965 | locus YBR229C, strain ROT2, active compounds read low 0.963 | locus YDL101C, strain DUN1, active compounds read low 0.985 | locus YDL134C, strain PPH21, active compounds read low 0.997 | locus YDR150W, strain NUM1, active compounds read low 0.935 | locus YEL061C, strain CIN8, active compounds read low 0.983 | locus YGR078C, strain PAC10, active compounds read low 0.967 | locus YGR229C, strain SMI1, active compounds read low 0.984 | locus YHR030C, strain SLT2, active compounds read low 1 | locus YHR087W, strain rtc3, active compounds read low 0.975 | locus YJR043C, strain POL32, active compounds read low 0.932 | locus YJR075W, strain HOC1, active compounds read low 0.966 | locus YLR039C, strain RIC1, active compounds read low 1 | locus YLR058C, strain SHM2 (second series), active compounds read low 0.962 | locus YLR085C, strain ARP6, active compounds read low 1 | locus YLR262C, strain YPT6, active compounds read low 1 | locus YML094W, strain GIM5, active compounds read low 1 | locus YMR219W, strain ESC1, active compounds read low 0.97 | locus YMR263W, strain SAP30, active compounds read low 0.933 | locus YNL153C, strain GIM3, active compounds read low 0.969 | locus YNL298W, strain CLA4 (second series), active compounds read low 1.02 | locus YNL322C, strain KRE1, active compounds read low 0.947 | locus YNR030W, strain Alg12, active compounds read low 1 | locus YOL006C, strain TOP1, active compounds read low 1.07 | locus YPL055C, strain LGE1, active compounds read low 0.944 | locus YPL241C, strain CIN2, active compounds read low 1.12 | locus YPR135W, strain CTF4, active compounds read low 1.03
